This note sets out measurements from PubChem BioAssay AID1942 (Johns Hopkins Ion Channel Center, 2009).

Molecules are shown by their SMILES. Screen size: about 2,400 compounds; about 580 (24%) were called active. Only a sample is shown. Unmarked numbers belong to inactive results.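 The calls were made as follows: active = activity change at or above the mean plus 3 SD of buffer wells without dofetilide, per plate; inactive = the rest.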

Potassium voltage-gated channel subfamily KQT member 2 (Rattus norvegicus), sequence (O88943 whole entry, looked up): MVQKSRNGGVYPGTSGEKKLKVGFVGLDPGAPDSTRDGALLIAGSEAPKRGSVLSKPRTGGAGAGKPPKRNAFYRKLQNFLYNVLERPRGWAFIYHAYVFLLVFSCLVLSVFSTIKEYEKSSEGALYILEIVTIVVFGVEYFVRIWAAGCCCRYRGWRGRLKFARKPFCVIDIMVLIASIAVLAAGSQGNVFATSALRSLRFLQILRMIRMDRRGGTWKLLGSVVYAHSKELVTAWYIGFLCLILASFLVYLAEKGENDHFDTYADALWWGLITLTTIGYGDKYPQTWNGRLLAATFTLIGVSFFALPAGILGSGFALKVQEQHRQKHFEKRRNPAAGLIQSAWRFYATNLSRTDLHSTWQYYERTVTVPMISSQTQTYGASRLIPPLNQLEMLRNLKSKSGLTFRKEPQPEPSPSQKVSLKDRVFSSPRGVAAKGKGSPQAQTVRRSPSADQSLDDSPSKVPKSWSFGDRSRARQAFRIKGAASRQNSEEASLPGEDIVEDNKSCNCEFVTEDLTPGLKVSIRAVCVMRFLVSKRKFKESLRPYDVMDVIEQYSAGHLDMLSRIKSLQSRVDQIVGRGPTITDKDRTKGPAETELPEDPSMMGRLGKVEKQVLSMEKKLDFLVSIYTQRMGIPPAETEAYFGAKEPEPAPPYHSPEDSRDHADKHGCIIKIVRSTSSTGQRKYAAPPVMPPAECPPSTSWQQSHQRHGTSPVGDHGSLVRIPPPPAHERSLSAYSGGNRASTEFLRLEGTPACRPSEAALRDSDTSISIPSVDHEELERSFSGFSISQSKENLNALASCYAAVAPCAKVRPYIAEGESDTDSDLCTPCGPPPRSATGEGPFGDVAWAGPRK

The assay addresses Potassium voltage-gated channel subfamily KQT member 2 (Rattus norvegicus) (UniProt O88943). Briefly: rat KCNQ2 channel activation by compounds alone, confirmation, counter-screen for hERG block protector project, cell-based, CHO, FluxOR thallium flux (AID 1942).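 Also: normalized value minus buffer-control mean plus three SD of buffer wells.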 The note with it: CHO-KCNQ2 cells, FluxOR thallium flux fluorescence; at 10 µM; hits give high values.
Turning to `Cc1noc(C)c1COc1cccc(C(=O)NCc2cccc(Cl)c2)c1`, the activity change, less the hit threshold is -21.4%.

As to `O=C1NCC(=O)N2C(c3ccccc3)c3[nH]c4ccccc4c3C[C@@H]12` (stereo partly specified), the activity change, less the hit threshold is -11.9%.

In the case of `Cc1cccc(C(=O)CC(=O)c2cc(Cl)ccc2O)c1`, the activity change, less the hit threshold was -14.2%.

With `Cc1cc(C)cc(N(C(=O)c2cc3ccccc3oc2=O)C2C=CS(=O)(=O)C2)c1` (stereo unspecified), the activity change, less the hit threshold was -12.7%.

With `CC(=O)OCC1O[C@@H](O[C@@H]2C[C@H]3C(C)(C)[C@H](OC(C)=O)CC[C@]3(C)[C@H]3CC[C@]45C[C@]4(CC[C@H]5[C@@H](C)C[C@@H](O)[C@H](O)C(C)(C)O)[C@@]32C)[C@H](O)[C@@H](O)[C@@H]1O` (stereo partly specified), the activity change, less the hit threshold is 1% (active).

On to `O=C(CNCC1CCCO1)N1CCCCCC1` (stereo unspecified), for which the activity change, less the hit threshold is -15.5%.

On to `Cc1onc(-c2ccccc2)c1C(=O)NC(=S)Nc1sc2c(c1C#N)CCC(C)C2` (stereo unspecified), for which the activity change, less the hit threshold is -3.3%.

In the case of `CC(C)Oc1c(Cl)cc(CNC(C)(C)CO)cc1Cl`, the activity change, less the hit threshold is -18.3%.

With `O=C1C(=Cc2cccn2-c2ccc(O)cc2)C(=O)c2ccccc21`, the activity change, less the hit threshold was -25.6%.

`NNC(=O)CNc1ccccc1Cl`: the activity change, less the hit threshold was -15.1%.

With `CC(Oc1ccc(Cl)cc1Cl)C(=O)NC(=S)N1CCc2ccccc21` (stereo unspecified), the activity change, less the hit threshold is 24.1% (active).

As for `CCOc1ccc(CC(C(N)=O)C(N)=O)cc1`, the activity change, less the hit threshold was -21.3%.

For `Cc1ccccc1NC(=O)CC1S/C(=N/c2nccs2)N(C)C1=O` (stereo unspecified), the activity change, less the hit threshold was -17.1%.

With `CCn1c(=S)[nH]c2sc3c(c2c1=O)CCCC3`, the activity change, less the hit threshold is 49.6% (active).

With `COc1ccc(C)cc1-n1nnnc1SCc1nc2ccccc2c(=O)[nH]1`, the activity change, less the hit threshold was -22%.

Take `Cc1cc(NC(=O)/C(C#N)=C/c2ccco2)n(-c2ccccc2)n1`: the activity change, less the hit threshold was -20.2%.

`CC1=C(C#N)C(Nc2cc(C)ccn2)(C(F)(F)F)C(=O)N1` (stereo unspecified): the activity change, less the hit threshold was -18.4%.

With `O=C(O)C1C2CCC(O2)C1C(=O)Nc1ccc(F)c(Cl)c1` (stereo unspecified), the activity change, less the hit threshold is -21%.

For `CCc1ccc2nc(NC(=O)c3cc(C)on3)sc2c1`, the activity change, less the hit threshold was -6.5%.

For `O=C(NC(=S)N1CCN(c2ccccc2)CC1)c1ccccc1`, the activity change, less the hit threshold was 11.4% (active).

`COc1ccc(-n2cnc3ccccc3c2=O)c([N+](=O)[O-])c1`: the activity change, less the hit threshold is -12.6%.

With `CN(C)S(=O)(=O)c1cccc(C(=O)Nc2cccnc2)c1`, the activity change, less the hit threshold is -13.5%.

In the case of `CN(C(=O)CSc1ncnc2sc(-c3ccccc3)cc12)C1CCS(=O)(=O)C1` (stereo unspecified), the activity change, less the hit threshold was 80.2% (active).

In the case of `CC(C)OC(=O)c1c(NC(=O)c2ccco2)sc2c1CCCCC2`, the activity change, less the hit threshold was -27.5%.

Regarding `O=C(COc1ccccc1)NC(=S)N1CCc2ccccc21`, the activity change, less the hit threshold is 2.7% (active).

As for `Cc1ccc(O)c(C(=O)CC(=O)c2ccc(Cl)cc2)c1`, the activity change, less the hit threshold is -16.6%.

For the compound `CC(C)(C)Cc1nnc(NC(=O)c2ccco2)s1`, the activity change, less the hit threshold was -19.2%.

In the case of `Nn1c(SCC(=O)Nc2ccc(F)cc2)nnc1C1CCCCC1`, the activity change, less the hit threshold was -23.5%.

Turning to `COc1ccc(-n2c(=S)[nH]c3ccccc3c2=S)cc1`, the activity change, less the hit threshold is -7.3%.

On to `CCc1ccc(C(C)NC(=O)c2ccc(F)cc2)cc1` (stereo unspecified), for which the activity change, less the hit threshold was 21.6% (active).

As for `O=C(Nc1ccsc1C(=O)O)c1ccccc1Cl`, the activity change, less the hit threshold was -14.7%.

For the compound `O=C(NC(=S)N1CCN(c2ccc(C(F)(F)F)cc2[N+](=O)[O-])CC1)c1cccs1`, the activity change, less the hit threshold was 15.6% (active).

In the case of `Cc1cccc(/C=C/C(=O)c2cc(Br)ccc(=O)c2O)c1`, the activity change, less the hit threshold was 3% (active).

For `Nc1ccc2nc(-c3cccs3)[nH]c2c1`, the activity change, less the hit threshold was -8.8%.

For the compound `O=C(Nc1ccc(Cl)cc1)Nn1cnnc1`, the activity change, less the hit threshold is -22.2%.

Regarding `Cc1ccc(N=C2NC(=O)/C(=C/c3cccs3)S2)cc1C`, the activity change, less the hit threshold was -6.4%.

In the case of `CCOC(=O)c1c(NC(=S)NC)sc2c1CCCC2`, the activity change, less the hit threshold was 13% (active).

Regarding `CC(=O)c1ccc2c3c(cccc13)CC2`, the activity change, less the hit threshold is -12.7%.

`O=C1c2ccccc2C(=O)N1Cc1cc(-c2ccccc2Cl)no1`: the activity change, less the hit threshold is -14.4%.

Consider `COc1cc(/C=C2/OC(=O)c3cc([N+](=O)[O-])ccc32)cc(OC)c1OC`, for which the activity change, less the hit threshold is -15.4%.

Take `O=C(CC1NCCNC1=O)Nc1ccc([N+](=O)[O-])cc1` (stereo unspecified): the activity change, less the hit threshold is -27.7%.

On to `COc1cccc(-c2nnc(Nc3nc4c(F)cccc4s3)o2)c1`, for which the activity change, less the hit threshold was 13.2% (active).

`CCOC(=O)c1sc(NN=C(C(=O)OC)C(=O)OC)c(C(=O)OCC)c1C`: the activity change, less the hit threshold was -9.1%.

Turning to `CCOC(=O)N/N=C/C=C/c1ccccc1[N+](=O)[O-]`, the activity change, less the hit threshold is 5.2% (active).

Regarding `C=CCNC(=O)c1onc(CSc2ccc(OC)cc2)c1C(=O)O`, the activity change, less the hit threshold is -16.5%.

As to `CC(/C=C1\SC(=S)N(NS(=O)(=O)c2ccccc2)C1=O)=C\c1ccccc1`, the activity change, less the hit threshold was 18.1% (active).

Regarding `N#Cc1ccc(-c2nc3cc(Cl)ccc3c(=O)n2O)cc1`, the activity change, less the hit threshold is 1.6% (active).

As to `Cc1[nH]c(=O)[nH]c(=O)c1S(=O)(=O)N1CCC(C(=O)NC(C)c2ccccc2)CC1` (stereo unspecified), the activity change, less the hit threshold was -19.6%.

For the compound `O=C(COc1ccc2ccccc2c1Br)Nc1cccnc1`, the activity change, less the hit threshold was -22.1%.

Turning to `O=C(Nc1cccn(Cc2c(Cl)cccc2Cl)c1=O)c1ccccc1Cl`, the activity change, less the hit threshold is -24.1%.

`CN1C(=O)c2ccc(C(=O)NCc3ccccc3)cc2C1=O`: the activity change, less the hit threshold was -20.8%.

On to `COc1cc(NC(=O)c2cc(-c3cccnc3)nc3ccc(C)cc23)c(OC)cc1Cl`, for which the activity change, less the hit threshold was -13.9%.

`CN(C)NC(=O)C(NC(=O)c1ccc(N)cc1)C12CC3CC(CC(C3)C1)C2` (stereo unspecified): the activity change, less the hit threshold was -13.9%.

Take `CCOC(=O)N1CCN(C(=O)c2ccc(Cl)c(S(=O)(=O)Nc3ccccc3)c2)CC1`: the activity change, less the hit threshold was -3.5%.

As for `COc1cc(Br)cc(/C=N/NC(=O)Cc2ccccc2)c1O`, the activity change, less the hit threshold is -9.1%.

As to `COc1cc(OC)cc(C(=O)NC(=S)Nc2ccc(NC(=O)c3ccco3)cc2)c1`, the activity change, less the hit threshold was -20.6%.

As for `O=C(CCN1C(=O)/C(=C/c2cccs2)SC1=S)Nc1cccc(C(=O)O)c1`, the activity change, less the hit threshold was -22.7%.

Consider `CC1=[N+]([O-])C(C)(C)C(c2ccc(Br)cc2)=[N+]1[O-]`, for which the activity change, less the hit threshold is 7.3% (active).

As for `O=C(/C=C/c1ccccc1Cl)c1ccccc(=O)c1O`, the activity change, less the hit threshold is 30.9% (active).

For the compound `N#C/C(=N\Nc1ccccc1F)c1nc(-c2ccccc2)cs1`, the activity change, less the hit threshold was -27.5%.

For the compound `Cc1ccc(F)cc1CNC(=O)C1CCC(=O)N(C2CC2)C1` (stereo unspecified), the activity change, less the hit threshold was -13.7%.

Take `CCC(C)(C(=O)NC1CCCC1)N(C(=O)c1ccccn1)c1ccccc1` (stereo unspecified): the activity change, less the hit threshold was -13%.

For the compound `CCOC(=O)c1sc(=S)n2c1[nH]c(=O)c1ccc(C(=O)OC)cc12`, the activity change, less the hit threshold was 79.4% (active).

As to `COc1ccc(S(=O)(=O)Nc2cccnc2)cc1`, the activity change, less the hit threshold was -17.2%.

For the compound `C/C(=C/CCC(C)C1CCC2(C)C3CCC4C(C)(C)C(=O)CCC4(C)C3=CCC12C)C(=O)O` (stereo unspecified), the activity change, less the hit threshold is -17.4%.

In the case of `CC1c2nc3ccccc3n2C(CC(=O)NCCCN2CCOCC2)C(=O)N1Cc1ccccc1` (stereo unspecified), the activity change, less the hit threshold was -19.4%.

Turning to `Cc1ccc(NC(=O)CSc2nnc(C3CC3)n2CC2CCCO2)c(C)c1` (stereo unspecified), the activity change, less the hit threshold is -18.6%.

As to `Cc1cc2c(cc(C(=O)OC(C(=O)NCc3ccco3)C(C)C)n2C)o1` (stereo unspecified), the activity change, less the hit threshold was -16.3%.

For the compound `COc1ccccc1NC(=O)C(=O)NNC(=O)c1ccco1`, the activity change, less the hit threshold is 24.1% (active).

Regarding `Cc1ccc(C)c(NC(=S)NNC(=O)c2csc3c2CCC(C)C3)c1` (stereo unspecified), the activity change, less the hit threshold is 14.5% (active).

`CCOC(=O)c1sc2nc(N3CCOCC3)c3c(c2c1N)CCN(Cc1ccccc1)C3`: the activity change, less the hit threshold is 0.1% (active).

For `CCC1(CC)Cc2ccccc2-c2[nH]c(=S)[nH]c(=O)c21`, the activity change, less the hit threshold is -28.1%.

Turning to `O=C(Nc1ccccc1)O/N=C/c1ccncc1`, the activity change, less the hit threshold is -19.6%.

Consider `O=C(Nc1nnc(-c2ccccc2)o1)c1ccc(Cl)cc1`, for which the activity change, less the hit threshold is -17.9%.

For the compound `C=CCN(CC=C)C(=S)NC(=O)c1ccc(C)c(Br)c1`, the activity change, less the hit threshold was 135% (active).

Consider `O=C1C=C(NCCN2CCOCC2)C(=O)c2cnccc21`, for which the activity change, less the hit threshold is -10.1%.

`O=C1NC2(CCCCCC2)C(=O)N1Cc1ccccc1`: the activity change, less the hit threshold is -17.6%.

As for `CCCn1c(SC(C)C(=O)N2CCOCC2)nc2ccc(Br)cc2c1=O` (stereo unspecified), the activity change, less the hit threshold was -15.9%.

On to `Cc1cc([N+](=O)[O-])nn1CC(=O)Nc1ccc(Cl)cn1`, for which the activity change, less the hit threshold was -1.2%.

As to `COC(=O)Cn1c(=O)c(=O)n(CC(=O)OC)c2ccccc21`, the activity change, less the hit threshold is -18.3%.

For `O=c1c2ccccc2nc(-c2cccc(Cl)c2)n1O`, the activity change, less the hit threshold is 28.8% (active).

Regarding `CN(C)C(=O)c1ccc(NC(=O)c2cncc(Br)c2)cc1`, the activity change, less the hit threshold is -12%.

`COc1ccc(N2C(=O)CCC(C(=O)O)C2c2ccc(F)cc2)cc1` (stereo unspecified): the activity change, less the hit threshold is -16.9%.

In the case of `CCc1nc2sc3c(c2c(=S)[nH]1)CC(C)(C)OC3`, the activity change, less the hit threshold is -13.3%.

For `O=c1c(O)c(-c2cccs2)oc2ccccc12`, the activity change, less the hit threshold is 95.3% (active).

As to `O=C(O)/C=C/C(=O)Nc1ccc(OC(F)(F)F)cc1`, the activity change, less the hit threshold is -10.2%.

Regarding `CNC(=O)COC(=O)c1cccc(S(=O)(=O)N2CCN(c3ccc(F)cc3)CC2)c1`, the activity change, less the hit threshold was -11.1%.

Turning to `O=C(NC(=S)Nc1nc(-c2ccc(Br)cc2)cs1)c1ccco1`, the activity change, less the hit threshold is -18.5%.

For the compound `Cc1[nH]c(=S)sc1Cc1ccc(Cl)c(Cl)c1`, the activity change, less the hit threshold is -16%.

Take `O=C1c2ccccc2C(=O)N1c1cccnc1`: the activity change, less the hit threshold is -14.6%.

Take `NC(=O)C1CCN(C(=O)CCC(=O)c2ccc(F)cc2)CC1`: the activity change, less the hit threshold is -12.6%.

Turning to `CCOc1cccc(Nc2cc3n(c(=O)n2)CCc2cc(OC)c(OC)cc2-3)c1`, the activity change, less the hit threshold was -19.8%.

On to `COc1ccc(S(=O)(=O)Nc2cccc(-n3cnnn3)c2)cc1`, for which the activity change, less the hit threshold was -11.2%.

On to `Cc1occc1C(=O)Nc1cccc([N+](=O)[O-])c1`, for which the activity change, less the hit threshold is -10.3%.

Turning to `CCOC(=O)c1ccc(Oc2cc(C)nc(SC)n2)cc1`, the activity change, less the hit threshold is 11.9% (active).

In the case of `CCCCNC(=S)NC(=O)c1ccc([N+](=O)[O-])cc1`, the activity change, less the hit threshold was 22.9% (active).

Take `COC(=O)c1ccc(CSc2ncnc3sc(C)c(C)c23)o1`: the activity change, less the hit threshold is -6.5%.

`CC(=O)Oc1c(-c2ccc(Br)o2)oc2ccccc2c1=O`: the activity change, less the hit threshold was 99.4% (active).

In the case of `CC(=O)Nc1ccc(S(=O)(=O)NC2(C(F)(F)F)C(=O)Nc3c2c(=O)[nH]c(=O)n3C)cc1` (stereo unspecified), the activity change, less the hit threshold was -12.3%.

As for `CCc1nnc(NC(=O)CCC(=O)N2CCN(C3CCCCC3)CC2)s1`, the activity change, less the hit threshold was -21.4%.

Turning to `CCC1(C(=O)O)NC(c2cc(OC)ccc2O)C2C(=O)N(Cc3ccccc3)C(=O)C21` (stereo unspecified), the activity change, less the hit threshold was -9.2%.
